These results are taken from the supplement of paper PMC9694430.

Assay in all cases: thermal shift delta Tm vs DMSO control; higher = stronger stabilization (binding)
Details in all cases: 12.5 µM; protein concentration 2 µM

One test relates to LOC_OS01G01410-cb001. In a few lines:
(§1)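 The melting temperature shift given here is a triplicate mean, measured against protein that received only DMSO. Melting temperatures came from Boltzmann fits of differential scanning fluorimetry data on E. coli-expressed, purified rice kinase domain constructs. Each 19.5 μl well contained 2 μM kinase, 100 mM potassium phosphate pH 7.5, 150 mM NaCl, 10% glycerol, 5 × SYPRO Orange and compound in DMSO. Plates were scanned from 25°C to 95°C at 0.05°C/s.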

Another test relates to LOC_OS01G02750-cb003. The method in brief: as §1
The test system of another test is LOC_OS01G10900-cb004. The method in brief:
as §1

Another test relates to LOC_OS01G13800-cb001. In a few lines: as §1
In a further test the test system is LOC_OS01G14860-cb001. The method in brief: as §1
The next test deals with LOC_OS01G21960-cb002. The method in brief:
as §1

The next test relates to LOC_OS01G39600-cb002. In a few lines:
as §1

Another test relates to LOC_OS01G48390-cb002. In a few lines:
as §1

The next test deals with LOC_OS01G51400-cb002. The method in brief:
as §1

The next test relates to T1, LOC_OS01G52050-cb004.
T1 sequence (whole entry): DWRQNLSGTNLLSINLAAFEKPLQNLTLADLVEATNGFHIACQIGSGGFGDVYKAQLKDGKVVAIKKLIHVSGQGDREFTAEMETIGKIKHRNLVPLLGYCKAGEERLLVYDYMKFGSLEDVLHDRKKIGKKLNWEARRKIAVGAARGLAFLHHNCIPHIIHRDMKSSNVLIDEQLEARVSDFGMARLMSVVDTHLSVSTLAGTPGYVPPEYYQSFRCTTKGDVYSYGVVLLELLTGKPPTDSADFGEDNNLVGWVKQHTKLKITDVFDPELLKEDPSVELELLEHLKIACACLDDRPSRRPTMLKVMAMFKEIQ
The method in brief:
as §1

Regarding `CCNC(=O)Nc1ccc(-c2nc(N3CCOC[C@@H]3C)c3c(n2)C(C)(C)S(=O)(=O)C3)cc1`, the “thermal shift delta Tm” value was 0.67 °C in the test on LOC_OS01G01410-cb001; 1.05 °C with LOC_OS01G02750-cb003; 0.47 °C in the test on LOC_OS01G10900-cb004; 0.09 °C with LOC_OS01G13800-cb001; 0.6 °C with LOC_OS01G14860-cb001; 0.34 °C in the test on LOC_OS01G21960-cb002. The “thermal shift delta Tm” value is -0.26 °C in the test with LOC_OS01G39600-cb002, -0.02 °C in the test on LOC_OS01G48390-cb002, 0.22 °C in the test on LOC_OS01G51400-cb002 and 3.06 °C in the test on LOC_OS01G52050-cb004.
Regarding `Cc1c[nH]c(/C=C2\C(=O)Nc3ccccc32)c1CCC(=O)O`, the “thermal shift delta Tm” value was found to be 1.48 °C in the test with LOC_OS01G01410-cb001; 0.9 °C in the test with LOC_OS01G02750-cb003; 0.02 °C in the test with LOC_OS01G10900-cb004; 0 °C with LOC_OS01G13800-cb001; 1.61 °C with LOC_OS01G14860-cb001; 0.56 °C in the test on LOC_OS01G21960-cb002. Moreover, the “thermal shift delta Tm” value was found to be 4.55 °C in the test with LOC_OS01G39600-cb002, 1.99 °C in the test on LOC_OS01G48390-cb002, 0.25 °C with LOC_OS01G51400-cb002 and 1.77 °C in the test on LOC_OS01G52050-cb004.
Turning to `CC(C)NC(=O)C1CCC(n2c(NC(=O)c3ccc(F)cc3)nc3ccc(CN4CCC(C(C)(C)O)CC4)cc32)CC1` (stereo not given) [Belizatinib (TSR-011)], the “thermal shift delta Tm” value is 0.68 °C in the test on LOC_OS01G01410-cb001; 3.65 °C in the test on LOC_OS01G02750-cb003; 1.75 °C in the test on LOC_OS01G10900-cb004; -0.36 °C in the test on LOC_OS01G13800-cb001; 0.58 °C in the test with LOC_OS01G14860-cb001; 1.84 °C in the test with LOC_OS01G21960-cb002. In addition, the “thermal shift delta Tm” value in the test with LOC_OS01G39600-cb002 was 2.02 °C; in the test with LOC_OS01G48390-cb002, 2.61 °C; in the test on LOC_OS01G51400-cb002, 0.56 °C; in the test with LOC_OS01G52050-cb004, 4.45 °C.
As for `Cc1nc(N)sc1-c1ccnc(Nc2ccc(N3CCOCC3)cc2)n1`, the “thermal shift delta Tm” value with LOC_OS01G01410-cb001 stood at 5.75 °C; in the test on LOC_OS01G02750-cb003, 10.4 °C; in the test with LOC_OS01G10900-cb004 it was 1.74 °C; in the test on LOC_OS01G13800-cb001, 0.29 °C; in the test on LOC_OS01G14860-cb001, 2.6 °C; in the test with LOC_OS01G21960-cb002 it was 2.06 °C. In addition, the “thermal shift delta Tm” value in the test on LOC_OS01G39600-cb002 turned out to be 3.24 °C; in the test on LOC_OS01G48390-cb002, 2.34 °C; in the test with LOC_OS01G51400-cb002 it was 0.68 °C; in the test with LOC_OS01G52050-cb004 it was 6.52 °C.
Take `CSc1cccc(Nc2ncc3cc(-c4c(Cl)cccc4Cl)c(=O)n(C)c3n2)c1`: the “thermal shift delta Tm” value was determined as 0.57 °C in the test on LOC_OS01G01410-cb001; 0.56 °C in the test with LOC_OS01G02750-cb003; 1.7 °C with LOC_OS01G10900-cb004; 0.31 °C in the test on LOC_OS01G13800-cb001; 0.06 °C in the test on LOC_OS01G14860-cb001; 0.55 °C in the test with LOC_OS01G21960-cb002. In addition, the “thermal shift delta Tm” value with LOC_OS01G39600-cb002 is -0.21 °C; in the test with LOC_OS01G48390-cb002, 0.12 °C; in the test with LOC_OS01G51400-cb002, 0.18 °C; in the test with LOC_OS01G52050-cb004, 0.18 °C.
For the molecule `Nc1nccc(Oc2ccc3c(C(=O)Nc4cccc(C(F)(F)F)c4)cccc3c2)n1`, the “thermal shift delta Tm” value in the test with LOC_OS01G01410-cb001 stood at 0.89 °C; in the test on LOC_OS01G02750-cb003, 1.42 °C; in the test on LOC_OS01G10900-cb004, 0.88 °C; in the test with LOC_OS01G13800-cb001, 1.39 °C; in the test on LOC_OS01G14860-cb001, 3.82 °C; with LOC_OS01G21960-cb002, 1.43 °C. For the same molecule, the “thermal shift delta Tm” value in the test on LOC_OS01G39600-cb002 was determined as 0.93 °C; in the test with LOC_OS01G48390-cb002, 1.13 °C; in the test with LOC_OS01G51400-cb002 it was 0.12 °C; in the test on LOC_OS01G52050-cb004, 1.04 °C.
On to `CCn1c(=O)c(-c2ccc(-c3cncs3)cc2Cl)cc2cnc(Nc3ccc(N4CCN(C)CC4)cc3)nc21`, for which the “thermal shift delta Tm” value with LOC_OS01G01410-cb001 is 0.16 °C; in the test on LOC_OS01G02750-cb003 it was -0.15 °C; in the test with LOC_OS01G10900-cb004 it was 0.42 °C; in the test on LOC_OS01G13800-cb001, 0.34 °C; in the test with LOC_OS01G14860-cb001 it was 0.12 °C; with LOC_OS01G21960-cb002 it was 0.22 °C. The “thermal shift delta Tm” value with LOC_OS01G39600-cb002 was -0.49 °C; in the test with LOC_OS01G48390-cb002, -0.5 °C; in the test on LOC_OS01G51400-cb002 it was 0.02 °C; in the test with LOC_OS01G52050-cb004, -0.32 °C.
`C[C@@H]1COCCN1c1cc(C2([S@](C)(=N)=O)CC2)nc(-c2cc[nH]c3nccc2-3)n1`: the “thermal shift delta Tm” value is 0.28 °C in the test with LOC_OS01G01410-cb001; 0.13 °C in the test with LOC_OS01G02750-cb003; -0.04 °C in the test with LOC_OS01G10900-cb004; 0.31 °C in the test on LOC_OS01G13800-cb001; -0.19 °C in the test with LOC_OS01G14860-cb001; -0.02 °C in the test with LOC_OS01G21960-cb002. Besides, the “thermal shift delta Tm” value was -0.99 °C with LOC_OS01G39600-cb002, -0.04 °C with LOC_OS01G48390-cb002, -0.01 °C in the test with LOC_OS01G51400-cb002 and -0.09 °C in the test on LOC_OS01G52050-cb004.
On to `Cc1cc(C(C)Nc2ccccc2)c2nc(N3CCOCC3)cc(=O)n2c1` (stereo not given), for which the “thermal shift delta Tm” value in the test on LOC_OS01G01410-cb001 was 1.33 °C; in the test on LOC_OS01G02750-cb003 it was -0.12 °C; in the test on LOC_OS01G10900-cb004 it was 0.5 °C; with LOC_OS01G13800-cb001, 0.23 °C; with LOC_OS01G14860-cb001, 1.25 °C; in the test on LOC_OS01G21960-cb002 it was 0.01 °C. Also, the “thermal shift delta Tm” value in the test on LOC_OS01G39600-cb002 was found to be 0.8 °C; in the test on LOC_OS01G48390-cb002, 1.36 °C; in the test on LOC_OS01G51400-cb002, 0.16 °C; in the test on LOC_OS01G52050-cb004 it was 0.56 °C.
Consider `Clc1ccc(C2(c3ccc(-c4cn[nH]c4)cc3)CCNCC2)cc1`, for which the “thermal shift delta Tm” value is 0.09 °C with LOC_OS01G01410-cb001; 0.73 °C in the test on LOC_OS01G02750-cb003; 0.17 °C with LOC_OS01G10900-cb004; 0.44 °C with LOC_OS01G13800-cb001; 0.54 °C in the test on LOC_OS01G14860-cb001; 0.46 °C in the test with LOC_OS01G21960-cb002. The “thermal shift delta Tm” value with LOC_OS01G39600-cb002 is -0.39 °C; in the test with LOC_OS01G48390-cb002, 0.45 °C; in the test with LOC_OS01G51400-cb002, 0 °C; in the test with LOC_OS01G52050-cb004, 0.38 °C.
